# “And” between values parts separate entries of the source, which are not always exact repeats. Equal values may be shown once. The whole screen tested about 360,000 compounds, of which about 3,900 (1.1%) were called active. Many of the other results were omitted from the sample, so actives are more common in it than they were. Unmarked numbers belong to inactive results.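 The calls were made as follows: active = mean replicate inhibition score of at least 50 and every replicate individually at or above 50; inconclusive = only one of the two criteria met; inactive = mean below 50 and not all replicates reaching 50.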
# Test: inhibitors of HIV-1 Env-driven cell-cell fusion, primary screen, HeLa-JRFL effector, CEM21 target cells, luciferase (AID 651610);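 also: 0% = plate neutral controls and 100% = maraviroc near 300 nM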
# Details: stronger effect = higher value; at 12.3 µM unless noted
row,Structure (SMILES),inhibition
1,Cc1cc(N2CCNC[C@@H]2C)ccc1N1CC[C@H](O)C1,0.23%
2,C[C@H](CO)N1C[C@H](C)[C@H](CN(C)C(=O)Oc2ccc3ccccc3c2)OCc2cnnn2CCCC1=O,-15.9% [at 16.7 µM]
3,O=C(O)[C@H]1[C@H](CO)[C@H]2Cn3c(ccc(-c4ccccc4F)c3=O)[C@@H]1N2C(=O)c1cccnc1,-4.52% [at 16.7 µM]
4,COC(=O)C[C@@H]1CC[C@@H]2NC[C@@H](O)COC[C@H]2O1,-11.9% [at 16.7 µM]
5,CCCCCCCCCCCCn1ccc(=N)cc1,69% (active)
6,O=S(=O)(c1ccccc1)N1CCC2CCNC2C1 (stereo not given),-11.9%
7,CS(=O)(=O)N1CCC2CCNC2C1 (stereo not given),-7.16%
8,CCOC(=O)[C@@H]1[C@@H]2NC(=O)N[C@@]1(C)Oc1ccccc12,-2.84% [at 16.7 µM] and -0.731% [at 16.7 µM]
9,O=C(c1ccccc1)C(O)(CN1CCCCC1)c1ccccc1 (stereo not given),8.44%
10,O=C1CC(=O)N(Cc2ccccc2)C(=O)N1CCCCCCN1C(=O)CC(=O)N(Cc2ccccc2)C1=O,-2.61%
11,O=C(O)[C@@H]1[C@@H](CO)[C@@H]2Cn3c(ccc(-c4ccccc4F)c3=O)[C@H]1N2C(=O)c1cccnc1,1.12% [at 16.7 µM]
12,CC(C)(C)c1ccc(CN2C(=O)CN=C(c3ccccc3)c3ccccc32)cc1,86.8% (active)
13,CC(=O)C1(O)CCC2C3CCC4=C(Cl)C(=O)CCC4(C)C3CCC21C (stereo not given),16.9%
14,C[C@@H]1CN([C@H](C)CO)C(=O)CCCn2cc(nn2)CO[C@@H]1CN(C)C(=O)Oc1cccc2ccccc12,0.664% [at 16.7 µM]
15,CCC(C)(O)C(=O)OC1C(=O)OC2CC3C(C)=CC(=O)C(O)C3(C)C3C4(O)OCC23C1C(C)C4O (stereo not given),75.7% (active)

# — PubChem BioAssay AID651610 (Broad Institute, 2012)
